# PLC-beta3 inh – human PLC-beta3 inhibitors, primary screen, biochemical, fluorescence | 1-phosphatidylinositol 4,5-bisphosphate phosphodiesterase beta-3 (Homo sapiens), Q01970 | Purified PLC-beta3, fluorogenic substrate | inhibition, % at 12.2 µM | 370,000 tested, 0.18% active; in the data active = inhibition above about 11%;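 note: 0% = median of compound wells on plate and 100% = full blocker control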
# Target sequence (Q01970 whole entry, looked up): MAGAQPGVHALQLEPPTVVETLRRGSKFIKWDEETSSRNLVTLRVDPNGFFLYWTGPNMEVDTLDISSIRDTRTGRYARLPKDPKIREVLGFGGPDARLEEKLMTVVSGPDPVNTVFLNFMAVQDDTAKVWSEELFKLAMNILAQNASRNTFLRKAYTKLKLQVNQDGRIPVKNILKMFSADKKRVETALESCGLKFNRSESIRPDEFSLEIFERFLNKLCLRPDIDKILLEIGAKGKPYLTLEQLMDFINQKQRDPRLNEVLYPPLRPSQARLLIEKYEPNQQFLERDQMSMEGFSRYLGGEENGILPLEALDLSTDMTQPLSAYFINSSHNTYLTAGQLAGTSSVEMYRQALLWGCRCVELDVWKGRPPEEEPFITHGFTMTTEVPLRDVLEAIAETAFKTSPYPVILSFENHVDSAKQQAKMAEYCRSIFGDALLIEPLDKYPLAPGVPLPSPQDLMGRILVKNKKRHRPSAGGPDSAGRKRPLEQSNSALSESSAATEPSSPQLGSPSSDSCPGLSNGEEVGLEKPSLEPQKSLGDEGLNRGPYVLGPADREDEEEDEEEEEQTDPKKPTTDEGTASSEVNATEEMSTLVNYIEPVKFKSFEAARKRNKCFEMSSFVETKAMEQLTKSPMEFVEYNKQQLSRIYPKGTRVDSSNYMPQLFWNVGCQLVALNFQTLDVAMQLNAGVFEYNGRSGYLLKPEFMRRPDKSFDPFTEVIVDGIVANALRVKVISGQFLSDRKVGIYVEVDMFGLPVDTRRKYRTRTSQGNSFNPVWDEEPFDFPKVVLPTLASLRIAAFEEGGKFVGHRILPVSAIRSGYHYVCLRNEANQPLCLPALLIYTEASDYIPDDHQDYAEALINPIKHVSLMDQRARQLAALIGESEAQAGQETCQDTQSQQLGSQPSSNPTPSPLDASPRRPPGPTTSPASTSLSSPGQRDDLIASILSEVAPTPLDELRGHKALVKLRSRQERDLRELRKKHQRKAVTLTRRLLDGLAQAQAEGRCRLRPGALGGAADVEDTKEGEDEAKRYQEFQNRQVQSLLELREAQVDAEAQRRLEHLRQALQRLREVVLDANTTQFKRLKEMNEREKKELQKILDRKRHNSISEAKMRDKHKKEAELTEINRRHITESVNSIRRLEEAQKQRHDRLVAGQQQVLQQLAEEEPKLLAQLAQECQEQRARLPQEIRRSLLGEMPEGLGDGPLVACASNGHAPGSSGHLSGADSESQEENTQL
# ADAM17 inh – ADAM17 inhibitors, primary screen, biochemical, QFRET. Disintegrin and metalloproteinase domain-containing protein 17 (Homo sapiens), P78536. recombinant ADAM17, EDANS/DABCYL FRET peptide cleavage. inhibition, % at 6.95 µM. 370,000 tested, 0.83% active. AID 720648, 2013;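 active = inhibition above the mean of compounds lying between control limits plus 3 SD, set per campaign, cut at about 8.5% in these data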;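 note: 0% = DMSO-only wells as the low control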
# ADAM10 inh – human ADAM10 inhibitors, primary screen, biochemical, QFRET, HTS; Disintegrin and metalloproteinase domain-containing protein 10 (Homo sapiens), O14672; recombinant ADAM10, EDANS/DABCYL FRET peptide cleavage, 3 h; inhibition, % at 7 µM; 370,000 tested, 0.62% active; AID 720582, 2013;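 active = inhibition above a per-campaign cutoff equal to the mean of compounds falling between control-based bounds plus 3 SD, cut at about 20% in these data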;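 note: 0% = DMSO wells while the 100% control is not disclosed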
# PLC-gamma1 inh – PLC-gamma1 enzyme inhibitors, primary screen, biochemical, fluorescence, purified enzyme; 1-phosphatidylinositol 4,5-bisphosphate phosphodiesterase gamma-1 (Homo sapiens), P19174; fluorogenic substrate; inhibition, % at 12.2 µM; 370,000 tested, 0.84% active; AID 720700, 2013; in the data active = inhibition above about 9.5%
# KLK7 zymogen act – proKLK7 zymogen activators, primary screen, biochemical, fluorescence intensity; purified proKLK7, EDANS-DABCYL substrate fluorescence; 100% is mature enzyme control, 0% vehicle; 370,000 tested, 0.9% active; activation, % at 7 µM; AID 652039, 2013; Kallikrein-7 (Homo sapiens), P49862;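 active = activation above the mean of all tested compounds plus 3 SD, computed per campaign excluding outliers beyond control limits, cut at about 13% in these data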
# KLK7 act conf – proKLK7 zymogen activators, confirmation, biochemical, fluorescence intensity, triplicate; activation, % at 7 µM; 3,200 tested, 68% active; shares compounds with KLK7 zymogen act; purified proKLK7, EDANS-DABCYL substrate fluorescence; scaled: vehicle 0, mature enzyme 100;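 active = activation, as change over the incubation, above the mean of all tested compounds plus 3 SD, cut at about 13% in these data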
# EDANS-DABCYL int – EDANS-DABCYL substrate optical interference, artefact control for kallikrein-7 zymogen activator project, biochemical, fluorescence intensity, high throughput | shares compounds with KLK7 zymogen act | no enzyme, 4 h; solvent 0%, active enzyme control 100% | activation, % at 7 µM | 3,200 tested, 80% active | AID 686952, 2013;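 active = activation above the all-compound mean plus 3 SD, ignoring values outside control-based bounds, cut at about 4.8% in these data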;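 note: value is the 4 h activation minus the activation read at time zero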
# The depositor's hits bear a star; i = inactive; nt = no result given. Rows were chosen to be rich in hits. Some 2.9% of all compounds tested hit in one or more screens of this group.
SMILES,PLC-beta3 inh,ADAM17 inh,ADAM10 inh,PLC-gamma1 inh,KLK7 zymogen act,KLK7 act conf,EDANS-DABCYL int
C[n+]1ccc(/C=C/c2c[nH]c3ccc(F)cc23)cc1,-405,1,-13,-267,15*,10,14*
CCCCc1cc(=O)oc2c(CN3CCCC3)c(O)c(Cl)cc12,i,i,i,i,63*,71*,82*
CCCCN(C(=O)NC(=O)Nc1ccc(C)cn1)S(C)(=O)=O,-60,-87,-261,-49,19*,4,3
COc1cccc(-c2cc(=O)c3cc(NC(C)=O)ccc3[nH]2)c1,i,-373,i,-473,25*,32*,32*
Cc1ccc(-c2csc3nc4ccc(C(=O)NCCO)cc4c(=O)n23)cc1,i,-153,i,i,16*,-32,-35
CC(=O)Nc1c2c3c(cccc3n(C)c1=O)C(=O)c1ccccc1-2,-323,-21,-63,-253,23*,23*,21*
C=CCOc1ccccc1C1C2=C(CC(C)(C)CC2=O)Nc2c1c(=O)n(C)c(=O)n2C (stereo not given),-435,-145,-451,-362,6,nt,nt
Cc1cc(C)c(OCCOCCN2CCNCC2)c(C)c1,4,2,9,3,0,nt,nt
COCCCNc1nc2c(c(=O)n(Cc3ccc(F)cc3)c(=O)n2C)n1C,-3,0,5,6,0,nt,nt
COc1ccc(O)c(C(=O)CC(=O)c2ccc(F)cc2)c1,-249,-131,-349,-246,8,nt,nt
CSc1ccc(S(=O)(=O)Nc2ccc(F)cc2)cc1,-1,-4,1,-2,1,nt,nt
O=[N+]([O-])c1ccc2c(c1)C(N1CCOCC1)/C(=C/COc1ccc(Cl)cc1Cl)O2 (stereo not given),1,0,0,3,0,nt,nt
COc1cccc(C2NC(c3cccc(OC)c3O)C(C)C(=O)C2C)c1O (stereo not given),-8,1,1,-1,1,nt,nt
O=C(O)c1ccc(N/C(=N\S(=O)(=O)c2ccc(Cl)cc2)c2ccccc2)cc1,-10,-6,-4,-5,0,nt,nt
N#Cc1cc2c(=O)n3ccccc3nc2n(-c2ccccc2Cl)c1=O,-412,i,i,-290,31*,32*,36*
CCOC(=O)Nc1c2ccccc2nc2ccccc12,-420,-463,i,-311,14*,38*,43*
CCC(N=c1cc(-c2ccc(OC)cc2)oc2ccc(C)cc12)C(=O)O (stereo not given),i,i,i,i,36*,61*,72*
Nc1ccc(C(=O)N/N=C/c2cccc(Oc3ccccc3)c2)cc1,-94,2,-5,-73,1,nt,nt
NC(=O)C1CCN(c2nc(-c3ccc4c(c3)OCCCO4)cs2)CC1,2,1,2,1,nt,nt,nt
O=C(O)c1cc2ccc3ccccc3c2oc1=O,i,i,i,i,31*,79*,82*
COc1ccc(CN(C)CC(=O)Nc2cccc(S(=O)(=O)N3CCCC3)c2)cc1F,-4,-1,-3,-1,0,nt,nt
Cn1c(=O)c2cc(NC(=O)NCCc3ccccc3)ccc2n1Cc1ccc(F)cc1,i,i,i,-477,16*,1,0
CC(=O)Nc1cccc(-c2nc3ccc(NC(C)=O)cc3s2)c1,i,i,i,i,26*,22*,21*
O=C1CCC(=O)N1c1ccc(S(=O)(=O)N2CCCC2)cc1,4,1,-1,-1,0,nt,nt
